The whole screen tested about 410,000 compounds, of which about 530 (0.13%) were called active. Inconclusive results (about 5%) are left out. The call rests on the fitted dose curve; in most records, active means well fitted inhibition curve with a large enough effect; inconclusive means small, poorly fitted or top-dose-only effect, or another doubt; inactive means no such curve, though single readings can be large or run the other way. Shown is part of a subset that was picked to be rich in actives. A call without a number means that no potency is given here.
Potency means the concentration at half of the fitted maximal effect.

The nature of this test: qHTS of GLP-1 Receptor Inverse Agonists: Cytotox Screen.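 Further: loss of luciferase light is scored as toxicity.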 As to conditions: HEK293 cAMP-luciferase reporter cells, luminescence, 24 h; series mostly up to 38.3 µM. The method in brief:
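Cells in DMEM/10% Nu serum/1% pen-strep, 1536-well format. Pre-incubated 12 h, dosed with 23 nL compound, incubated a further 24 h. Luciferase detection, 12 min at room temp, luminescence.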
Take `Cc1cc(C)cc(NS(=O)(=O)c2ccc3[nH]cc(C(=O)N4CCCCC4)c(=O)c3c2)c1`: the Potency entry was “inactive”.

For the compound `O=C(NC1CCN(Cc2ccccc2)CC1)c1ccc(Cn2c(=O)c3ccccc3n(Cc3cccc(F)c3)c2=O)cc1`, the Potency result was “inactive”.

Turning to `CC(C)(C)OC(=O)N1CCC(c2c(C(=O)N3CCN(c4cccc(Cl)c4)CC3)cnn2-c2cccc(Cl)c2)CC1`, the Potency entry was “inactive”.

`COc1ccccc1NC(=O)c1cc(C2CC2)nc2c1c(C)nn2-c1ccc(C)cc1`: the Potency result was “inactive”.

For the compound `S=C(NCCc1ccccc1)NCc1ccccc1Cl`, the Potency entry was “inactive”.

As to `CSc1oc(-c2cccs2)nc1S(=O)(=O)c1ccc(Br)cc1`, the Potency entry was “inactive”.

Turning to `Cc1cn(C)c(CC(=O)NCc2ccc(Cl)cc2)c1C(=O)O`, the Potency entry is “inactive”.

As for `CC(C)CC(=O)NCC(c1ccc2c(c1)OCO2)N1CCN(c2ccc(F)cc2)CC1` (stereo unspecified), the Potency entry is “inactive”.

On to `COc1ccc(NC(=O)CN2CCCN(Cc3ccccc3)S2(=O)=O)cc1`, for which the Potency entry is “inactive”.

Consider `Cc1cn(C)c(CC(=O)NCc2ccccc2)c1C(=O)O`, for which the Potency entry was “inactive”.

On to `Cc1ccc(OC(=O)CSc2nnc(-c3cccs3)o2)cc1`, for which the Potency entry was “inactive”.

Consider `Cc1csc(NC(=S)Nc2cccc(Cl)c2)n1`, for which the Potency is 0.891 µM (active).

Regarding `CCOc1ccc(NC(=O)C2CCN(S(=O)(=O)c3cc(-c4noc(C)n4)ccc3C)CC2)cc1`, the Potency entry is “inactive”.

`Cc1ccc(Nc2c(-c3ccc(Cl)cc3)nc3sccn23)c(C)c1`: the Potency entry was “inactive”.

As for `Cc1ccc2oc(=O)c3cnn(CC(=O)NCc4ccccc4Cl)c3c2c1`, the Potency entry is “inactive”.

As for `O=C(/C(=C/c1cccc(Cl)c1)c1nc2ccccc2[nH]1)c1ccccc1`, the Potency is 10 µM (active).

`CCC1CCCCN1S(=O)(=O)c1ccc(NC(=O)c2cc(=O)c3ccccc3o2)cc1` (stereo unspecified): the Potency entry was “inactive”.

For `Cc1cccc(NC(=O)N2CCN(C)c3ncccc32)c1C`, the Potency result was “inactive”.

`CCCCOC(=O)/C(C#N)=C/c1ccc(-c2cccc(C(F)(F)F)c2)o1`: the Potency result is “inactive”.

In the case of `COc1ccccc1-c1cc(C(F)(F)F)nc(S(=O)(=O)CCCC(=O)Nc2ccc(F)cc2F)n1`, the Potency result was “inactive”.

For the compound `CCCN(C(=O)Cn1cc(S(=O)(=O)N2CCN(c3ccccc3F)CC2)c2ccccc2c1=O)c1cccc(C)c1`, the Potency result is “inactive”.

Regarding `CC(CNC(=O)c1nnc(Cc2cccc(F)c2)o1)c1ccccc1` (stereo unspecified), the Potency result was “inactive”.

On to `CCOc1ccc(-c2nonc2NC(=O)c2oc3ccc(CC)cc3c2C)cc1`, for which the Potency entry is “inactive”.

Turning to `CCn1cc(C(=O)NCc2ccc(C)cc2)c(=O)c2cc(S(=O)(=O)N3CCc4ccccc4C3)ccc21`, the Potency result was “inactive”.

For `COc1ccc(N(CC(=O)NCCc2ccc(Cl)cc2)S(=O)(=O)c2c(C)nn(C)c2C)cc1`, the Potency entry is “inactive”.

As to `Cc1ccc(-n2cnc3cc(C(=O)NCCC4=CCCCC4)ccc32)cc1Cl`, the Potency entry was “inactive”.

In the case of `Cc1cc(C)cc(NC(=O)CCS(=O)(=O)c2cc3c4c(c2)CCN4C(=O)CC3)c1`, the Potency result is “inactive”.

In the case of `COc1ccc2c(c1)c(N1CCCC1=O)c(C(=O)Nc1ccccc1C(F)(F)F)n2C`, the Potency entry is “inactive”.

In the case of `CCc1cccc(NC(=O)c2cc(-c3ccccc3)n[nH]2)c1`, the Potency result was “inactive”.

On to `Fc1ccc(CN2CCc3nc(Nc4ccccc4)ncc3C2)cc1F`, for which the Potency result is “inactive”.

As to `Cc1nn(-c2ccc(N3CCCCC3)nn2)c(C)c1CCC(=O)NCc1ccc(F)cc1`, the Potency result is “inactive”.

Regarding `CCn1cc(C(=O)OCC(=O)Nc2cc(C)cc(C)c2)c(=O)c2ccc(C)nc21`, the Potency entry was “inactive”.

With `CCCCN1CC(c2nc3ccccc3n2CCCCOc2ccc(C)cc2C)CC1=O` (stereo unspecified), the Potency entry is “inactive”.

Consider `Cc1ccc(-c2noc(CSc3nnc(-c4ccc(Cl)cc4)n3C)n2)cc1`, for which the Potency result is “inactive”.

As for `COc1ccc(CC(=O)N2N=C(C)CC2(O)C(F)(F)F)cc1` (stereo unspecified), the Potency was 6.31 µM (active).

With `CCc1ccc(NC(=O)c2cc(S(=O)(=O)N3CCCC(C)C3)cn2C)cc1` (stereo unspecified), the Potency entry is “inactive”.

As to `O=C1/C(=C\c2ccc([N+](=O)[O-])cc2)CS(=O)(=O)C/C1=C/c1ccc([N+](=O)[O-])cc1`, the Potency is 3.16 µM (active).

As for `Cc1ccc(CNC(=O)CCc2c(C)nc3c(c(C)nn3-c3ccccc3)c2C)cc1`, the Potency result is “inactive”.

With `Cc1ccc2oc3c(c(=O)c2c1)C(c1ccc([N+](=O)[O-])cc1)N(CCCN1CCOCC1)C3=O` (stereo unspecified), the Potency entry was “inactive”.

Consider `CCc1ccc(NC(=O)CSc2nc3c([nH]c4ccccc43)c(=O)n2-c2cccc(OC)c2)cc1`, for which the Potency result is “inactive”.

As for `CCCN(CCC)CCCNC(=O)Cn1ncc2c3ccccc3n(Cc3ccccc3)c2c1=O`, the Potency result is “inactive”.

As to `CC(=O)c1ccc(N2CCN(C3C(=O)c4ccccc4N3C(C)=O)CC2)cc1` (stereo unspecified), the Potency entry is “inactive”.

Turning to `COc1ccccc1Nc1c2c(nc3ccc(NC(=O)/C=C/c4cc(OC)c(OC)c(OC)c4)cc13)CCCC2`, the Potency was 4.47 µM (active).

In the case of `CCOc1ccc(N2CC(c3nc4ccccc4n3CCOc3ccc(OC)cc3)CC2=O)cc1` (stereo unspecified), the Potency entry was “inactive”.

On to `CCN(CC)S(=O)(=O)c1ccc(C(=O)N=c2sc3cccc(OC)c3n2C)cc1`, for which the Potency result was “inactive”.

For `Cc1cc2c(cc1S(=O)(=O)CCC(=O)Nc1ccc(OC(F)(F)F)cc1)OCC(=O)N2`, the Potency result is “inactive”.

As for `CCOC(=O)N1CCc2c(sc3c2c(=O)n(-c2ccc(CC)cc2)c(=O)n3C)C1`, the Potency result was “inactive”.

Turning to `O=C(NCc1ccccc1Cl)c1cccn1-c1nnc(N2CCCCC2)s1`, the Potency entry was “inactive”.

With `Clc1cccc(-n2ncc3c(NCCc4ccccc4)ncnc32)c1`, the Potency entry is “inactive”.

With `CCOC(=O)c1cc(-c2ccc(OC)c(S(=O)(=O)Nc3ccc(OC)cc3OC)c2)on1`, the Potency result is “inactive”.

Turning to `COc1cccc(Cn2c(SCc3ccc(C(=O)N4CCC(C)CC4)cc3)nc3ccncc32)c1`, the Potency entry was “inactive”.

Regarding `CCNC(=O)CC1C(=O)N(c2ccc(F)cc2)C(=O)N1Cc1ccc(C)cc1` (stereo unspecified), the Potency result was “inactive”.

On to `Cc1ccc(S(=O)(=O)NCc2nc3nc(C)cc(C)n3n2)cc1`, for which the Potency entry was “inactive”.

For `CCOc1ccc(C(NC(=O)c2cc(OC)c(OC)c(OC)c2)c2cc(Cl)c3cccnc3c2O)cc1` (stereo unspecified), the Potency entry was “inactive”.

On to `O=C(CNCc1ccc(Cl)cc1)Nc1cccc(C(=O)O)c1`, for which the Potency result was “inactive”.

As to `CCN(CCCNC(=O)c1cc(Nc2ccc(OC)cc2)nc2ccccc12)c1cccc(C)c1`, the Potency entry is “inactive”.

As to `O=C(c1ccc(C(F)(F)F)cc1)N1CCC(c2nc(-c3ccc(S(=O)(=O)N4CCCC4)cc3)no2)CC1`, the Potency entry is “inactive”.

In the case of `O=S(=O)([N-]c1nc2ccccc2nc1-[n+]1ccc(Cc2ccccc2)cc1)c1ccc(Br)s1`, the Potency was 10 µM (active).

On to `CCCC1CCC(=NNC(=S)NCCc2ccccc2)CC1` (stereo unspecified), for which the Potency is 4.47 µM (active).

Consider `Cc1ccc2nc(COc3ccccc3NC(=O)Nc3ccc(F)c(Cl)c3)cc(=O)n2c1`, for which the Potency result is “inactive”.

`CC(=O)N1CCc2cc(S(=O)(=O)NC(Cc3ccccc3)C(=O)NCc3ccc(C)cc3)ccc21` (stereo unspecified): the Potency entry was “inactive”.

As to `Cc1cc(-c2ccc(C)c(S(=O)(=O)N3c4ccccc4CC3C)c2)on1` (stereo unspecified), the Potency result is “inactive”.

As for `Cc1ccc(C(=O)Nc2ccccc2F)cc1S(=O)(=O)N1CCOCC1`, the Potency entry was “inactive”.

With `CCN(CCCNC(=O)c1c(C)oc2ncn(CC(C)C)c(=O)c12)Cc1ccccc1`, the Potency result is “inactive”.

In the case of `CCOC(=O)c1[nH]c(C)c(CCC(=O)NCc2ccccc2C)c1C`, the Potency result is “inactive”.

Consider `CCOc1ccc(CCNC(=O)CN(c2ccc(C)cc2)S(=O)(=O)N(C)C)cc1OCC`, for which the Potency result is “inactive”.

Consider `CC1(C(=O)N/N=C/c2cc3c(cc2Br)OCO3)CC1(Br)Br` (stereo unspecified), for which the Potency entry was “inactive”.

As to `COc1cccc(NC(=O)CSc2cc(=O)n(C)c3ccc(Cl)cc23)c1`, the Potency result was “inactive”.

Consider `O=C1c2ccccc2C(=O)C1C(=O)C1CC1`, for which the Potency entry was “inactive”.

For the compound `COc1cc(/C=C/C(=O)N2CCc3ccccc3C2)cc(OC)c1OC`, the Potency entry was “inactive”.

On to `CN(Cc1ccccc1)C(=O)c1cn(C)c2ccc(S(=O)(=O)N(C)C3CCCCC3)cc2c1=O`, for which the Potency entry is “inactive”.

In the case of `CCCCNC(=S)N/N=C1\CCCCc2ccccc21`, the Potency result is “inactive”.

Consider `COc1ccc(CCNCc2c(C(=O)O)c(C)n(Cc3cccc(C)c3)c2C)cc1OC`, for which the Potency entry is “inactive”.

For `CC(C)Oc1c(Br)cc(Br)cc1/C=N/NC(N)=S`, the Potency is 2.51 µM (active).

`C/C(=N\NC(=O)c1ccc(CSc2nc(C)cc(C)n2)cc1)C1CCCCC1`: the Potency entry was “inactive”.

For the compound `CNc1ccc(-c2nc(-c3ccco3)no2)cc1[N+](=O)[O-]`, the Potency entry was “inactive”.

As to `Cc1nc2c(-c3ccccc3)c(C)nn2c(C)c1CCC(=O)NCCc1ccccc1`, the Potency result was “inactive”.

As to `CCCCn1cc(S(=O)(=O)c2ccc(OCC)cc2)c(=O)c2cc(OC)c(OC)cc21`, the Potency entry is “inactive”.

`O=C(CSc1cn(CC(=O)N2CCOCC2)c2ccccc12)Nc1ccccc1`: the Potency result was “inactive”.

With `COc1ccc(NC(=O)CCCc2nnc3n(CCC(C)C)c(=O)c4sccc4n23)c(OC)c1`, the Potency result was “inactive”.

Take `O=C(NCCc1ccc(Cl)cc1)c1ccc2c(c1)N(Cc1ccc(F)cc1)C(=O)CS2`: the Potency result is “inactive”.

In the case of `COc1ccc(Cn2c(C(=O)O)c(CNCCc3cccs3)c3ccc(OC)cc32)cc1`, the Potency result was “inactive”.

Take `COc1ccc(CNc2nc(-c3ccccc3)nn2C(=O)c2ccccc2OC)cc1`: the Potency result was “inactive”.

For the compound `O=C(c1cccs1)c1cn(CCOc2ccc(Cl)cc2)c2ccccc12`, the Potency result is “inactive”.

`Cc1cc2c(cc3c(SCc4cccc(Cl)c4)nnc(C)n32)o1`: the Potency result was “inactive”.

Take `CCOC(=O)Cn1c(=O)n(C2CCCCC2)c2nc(-c3cccc(OC)c3)nc(C(N)=O)c21`: the Potency result was “inactive”.

Turning to `CCOc1cc(C(=O)NCCc2csc3nc(-c4ccc(C)cc4)nn23)cc(OCC)c1OCC`, the Potency result was “inactive”.

`CCOc1ccc(C(=O)Nc2ccc3nc4c(c(Nc5ccccc5OC)c3c2)CCCC4)cc1`: the Potency entry was “inactive”.

For the compound `Cc1ccc(-n2c(=O)c3cccnc3n2CC(=O)Nc2ccccc2C(F)(F)F)cc1C`, the Potency result was “inactive”.

For `Cc1cccc(CSc2nc3ccncc3n2CC(=O)N(C)C2CCCCC2)c1`, the Potency result is “inactive”.

As to `CN(C)C(=S)N=c1ssc(=S)n1Cc1ccco1`, the Potency was 0.316 µM (active).

On to `COC(=O)c1cnn(-c2ccc(C(=O)Nc3ccc(OC(F)(F)F)cc3)cc2)c1N`, for which the Potency entry is “inactive”.

As to `Cc1ccc(Nc2nnc(-c3ccc(C)c(S(=O)(=O)N4CCCCC4)c3)c3ccccc23)cc1`, the Potency entry is “inactive”.

Regarding `Cc1ccc(NC(=O)Cn2c(=O)n(-c3ccccc3)c(=O)c3c4c(sc32)CCCC4)cc1`, the Potency entry was “inactive”.

Take `CCSc1nnc2c(n1)OC(c1ccc(OCC(=O)O)cc1)Nc1ccccc1-2` (stereo unspecified): the Potency result is “inactive”.

Turning to `COc1ccc(NC(=O)C(c2ccccc2)N2Cc3ccccc3C2=O)cc1` (stereo unspecified), the Potency entry is “inactive”.

(Values after PubChem BioAssay AID624418 (National Center for Advancing Translational Sciences (NCATS), 2012).)
